Measured values from PubChem BioAssay (NCATS).
Inconclusive results are not listed. Entries that show only a call come without a potency. Unmarked numbers belong to inactive results. Activity calls are given as the source filed them. Calls follow the shape of the full dose curve.

Assay: Cytotoxicity counterscreen for inhibitors of SARS-CoV-2 cell entry (AID 1645845); also: nearly all actives have a fitted effect of over 50% in size
Settings: cell viability (SARS-CoV-2 entry assay cells); series mostly up to 57.1 µM
Outline: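 48 h compound treatment (after 1 h preincubation), HEK293-ACE2 cells, 37 C/5% CO2; ATP luminescence endpoint; normalized to cell wells and media blanks.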
Potency is read from the fitted curve at half-maximal effect.

SMILES | Potency | activity change, negative = cytotoxicity
CCN(CC)C(=O)Cc1csc(NS(=O)(=O)c2cccc(Cl)c2C)n1 | inactive | –
O=c1[nH]nc2c3c(cccc13)NC(CN1Cc3ccccc3C1)=N2 | inactive | –
CCN(CC)CCNc1ccc(C)c2sc3ccccc3c(=O)c12 | 28.2 µM (active) | –
Cc1ncc(NC(=O)c2cccc(C(F)(F)F)c2)cc1-c1cnc(OC2CCOCC2)c(N2CCOCC2)c1 | inactive | –
Cc1c(CN2CCN(C(=O)[C@H](C)O)CC2)sc2c(N3CCOCC3)nc(-c3cnc(N)nc3)nc12 | inactive | –
CN(C)C/C=C/C(=O)Nc1cc2c(Nc3ccc(F)c(Cl)c3)ncnc2cc1O[C@H]1CCOC1 | inactive | –
COCCOC(=O)N1CCN(S(=O)(=O)c2cc(F)c(Oc3ccc(Cl)cc3)c(F)c2)C(C(=O)NO)C1 (stereo not given) | 31.6 µM (active) | –
CCC[C@H](NC(=O)/C(C#N)=C/c1cccc(Br)n1)c1ccccc1 | 20 µM (active) | –
N#Cc1ccnc(N2C(=O)CC[C@H]2C(=O)N(c2cncc(F)c2)[C@H](C(=O)NC2CC(F)(F)C2)c2ccccc2Cl)c1 | inactive | –
Cc1cc(N2CCOCC2)ccc1Nc1nc(NC2CCCCC2)c2[nH]cnc2n1 | inactive | –
CN(C)N(C)C(=O)[C@@]1(Cc2ccccc2)CCCN(C(=O)[C@@H](Cc2c[nH]c3ccccc23)NC(=O)C(C)(C)N)C1 | inactive | –
O=C(/C=C/N1C[C@H]2C[C@@H]1CN2c1ccccn1)c1ccccc1O | inactive | –
Nc1nccc(-c2c(-c3ccc(F)cc3)ncn2C2CCN(Cc3ccon3)CC2)n1 | inactive | –
Cc1cccc(-c2[nH]ncc2-c2ccc(F)c(-c3cnn(CCO)c3)c2)n1 | inactive | –
COc1cc(OC)cc(N(CCNC(C)C)c2ccc3ncc(-c4cnn(C)c4)nc3c2)c1 | inactive | –
C=C[C@H]1CN2CCC1C[C@@H]2C(O)c1ccnc2ccc(OC)cc12 (stereo not given in full) | inactive | –
CNC(=O)c1ccccc1Nc1nc(Nc2ccc3c(c2OC)CCC[C@@H](N2CCN(CCO)CC2)C3)ncc1Cl | inactive | –
CCN1C(=O)N2Cc3cc(OC)cc(OC)c3[C@@H](C)C=C2C12CCN(Cc1cc(C)cc(C)c1)CC2 | inactive | –
Cc1cc(-n2c(=O)ccc3cnc4[nH]ccc4c32)ccc1F | inactive | –
CN1CCN(CCCNc2ncc(Cl)c(-c3cc4c(C(=O)NC5CC5)cccc4s3)n2)CC1 | inactive | –

SMILES | Potency | activity change, negative = cytotoxicity
O=C(C[C@@H]1C/C=C\CCC(=O)O[C@H](c2ccccc2)CNC1=O)NCc1ccc(Cl)cc1 | inactive | –
O=C(Nc1ccc(OC(F)(F)Cl)cc1)c1cnc(N2CC[C@@H](O)C2)c(-c2ccn[nH]2)c1 | inactive | –
C[C@H](NC(=O)c1c(N)nn2cccnc12)c1cc2cccc(C#Cc3cnn(C)c3)c2c(=O)n1-c1ccccc1 | inactive | –
O=C(NCC(=O)N1CC[C@H](NC2CCC(O)(c3ccc(-c4ncccn4)cn3)CC2)C1)c1cccc(C(F)(F)F)c1 (stereo not given in full) | inactive | –
COC(=O)N(CC(=O)O)Cc1cccc(OCc2nc(-c3ccc(Cl)cc3)oc2C)c1 | inactive | –
O=C(NO)C1(CS(=O)(=O)c2ccc(Oc3ccc(Cl)cc3)cc2)CCOCC1 | inactive | –
CCCC1(CCC)CCC2(CCN(CCCN(CC)CC)C2)CC1 | 7.08 µM (active) | –
CC(/C=C/C(=O)NO)=C\[C@@H](C)C(=O)c1ccc(N(C)C)cc1 | 7.94 µM (active) | –
Cc1ccc(C(=O)Nc2ccc(CN3CCN(C)CC3)c(C(F)(F)F)c2)cc1C#Cc1cnc2[nH]ncc2c1 | 31.6 µM (active) | –
Cc1cc(-c2cnn3c(NCC4CC(C)(O)C4)cc(Oc4cccnc4)nc23)ccc1C(=O)NC1CC1 (stereo not given) | – | 4.49% [at 5.25 µM]
CCOC(=O)C1=CCCCC1S(=O)(=O)Nc1ccc(F)cc1Cl (stereo not given) | inactive | –
Nc1n[n+]([O-])c2ccccc2[n+]1[O-] | inactive | –
CN1C(=O)N(c2cc(Cl)cc(Cl)c2)C(=O)[C@]12CN(Cc1cc(C(=O)O)cs1)C[C@H]2c1ccc(C#N)cc1 | inactive | –
CN1C(N)=N[C@](C)(c2cc(NC(=O)c3ccc(F)cn3)ccc2F)CS1(=O)=O | inactive | –
COc1cc2c(Nc3ccc(Cl)c(Cl)c3F)ncnc2cc1OCC1C[C@@H]2CN(C)C[C@@H]2C1 (stereo not given in full) | 31.6 µM (active) | –
CCCN(CCC)C(=O)C1=Cc2ccc(-c3ccc(C(=O)N4CCCC4)cc3)cc2N=C(N)C1 | inactive | –
CC1(C)CN(C(=O)c2ccc(-c3cccc4nc(NC(=O)C5CC5)nn34)cc2)C1 | inactive | –
Cc1cc(Nc2ncnc3ccc(NC4=NC(C)(C)CO4)cc23)ccc1Oc1ccn2ncnc2c1 | inactive | –
Cc1ccc(-n2nc(C(C)(C)C)cc2NC(=O)NCc2cc(F)ccc2Oc2ccc3c(cnn3CCO)c2)cc1 | inactive | –
CNS(=O)(=O)c1ccc2c(c1)/C(=C/c1[nH]c3c(c1CCCN1CCN(C)CC1)CCCC3)C(=O)N2 | inactive | –
